High-throughput results: PubChem BioAssay, several laboratories
Compounds with a hit are over-represented: about 3.9% of the library has one in this group of screens.
Mtb FBA inh = inhibits M. tuberculosis FBA enzyme | hit rate 2.3% among 360,000 | inhibition, % at 1 µM | AID 588726 | purified M. tuberculosis FBA, fluorescence read-out | P9WQA3
Target sequence (P9WQA3 whole entry, looked up): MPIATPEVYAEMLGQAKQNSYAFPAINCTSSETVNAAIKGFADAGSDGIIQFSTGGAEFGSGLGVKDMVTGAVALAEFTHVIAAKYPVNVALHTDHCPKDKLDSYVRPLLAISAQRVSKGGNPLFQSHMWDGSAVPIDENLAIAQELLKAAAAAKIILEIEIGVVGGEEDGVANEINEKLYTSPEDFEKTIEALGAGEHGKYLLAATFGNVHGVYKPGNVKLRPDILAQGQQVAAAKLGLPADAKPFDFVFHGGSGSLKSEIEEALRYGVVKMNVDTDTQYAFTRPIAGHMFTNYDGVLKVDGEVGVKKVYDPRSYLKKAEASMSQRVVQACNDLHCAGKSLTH
CCHFV vOTU inh = blocks the CCHF virus ovarian tumor domain protease. CCHFV vOTU protease, Pep-AMC fluorescence. inhibition, % at 11.5 µM. hit rate 0.55% among 370,000; in the data active = inhibition above about 30%
GDH-TPI counter-1 = GDH-TPI coupled enzyme inhibition counter-screen; GDH-TPI coupled enzyme counterscreen, NADH absorbance; inhibition, % at 4.8 µM; hit rate 1.2% among 360,000; in the data active = inhibition above about 30%
BH1578 lux ind = inducers of Vibrio cholerae quorum light production without autoinducers. V. cholerae BH1578 lux reporter, luminescence, 6 h. activation, % at 18.7 µM. hit rate 0.16% among 350,000. AID 588436; in the data active = activation mostly above about 9.7%, no sharp cut-off
Mtb FBA confirm = confirmation of M. tuberculosis fructose-bisphosphate aldolase inhibitors; shares compounds with Mtb FBA inh; AID 651616; purified M. tuberculosis FBA, fluorescence read-out; inhibition, % at 1 µM; hit rate 78% among 5,600
GDH-TPI counter-2 = inhibits GDH-TPI coupling enzymes, flagging Mtb FBA hits | hit rate 81% among 5,600 | GDH-TPI coupled enzyme counterscreen, fluorescence | shares compounds with Mtb FBA inh | inhibition, % at 1 µM; in the data active = inhibition above about 10%
A number is an active result. Cut-off read from the data, not from the text of the source, unless noted: active = inhibition above about 27%; inactive = the rest.

What do the screens show for `N=c1oc2ccccc2cc1C(=O)Nc1ccccc1`?
Mtb FBA inh: inactive; CCHFV vOTU inh: inactive; GDH-TPI counter-1: inactive; BH1578 lux ind: inactive

How did CCCNC(=O)NC(=O)COC(=O)c1oc2ccc(OCC)cc2c1C do in these assays?
Mtb FBA inh: inactive; CCHFV vOTU inh: inactive; GDH-TPI counter-1: inactive; BH1578 lux ind: inactive

What do the screens show for `O=C(NC1CCCC1)c1ccc2c(c1)N(Cc1ccc(F)cc1)CCS2`?
Mtb FBA inh: 72; CCHFV vOTU inh: inactive; GDH-TPI counter-1: inactive; BH1578 lux ind: inactive; Mtb FBA confirm: inactive; GDH-TPI counter-2: inactive

How did CC(=O)Nc1ccc(S(=O)(=O)Nc2ccccc2C(=O)N2CCOCC2)cc1 do in these assays?
Mtb FBA inh: inactive; CCHFV vOTU inh: inactive; GDH-TPI counter-1: inactive; BH1578 lux ind: inactive

What do the screens show for `CC1N=C(N)C(c2nc3ccccc3n2C)=C1O` (stereo not given)?
Mtb FBA inh: inactive; CCHFV vOTU inh: inactive; GDH-TPI counter-1: inactive; BH1578 lux ind: inactive

Results for CCC1CN(C(=O)NCc2cccc(OC)c2)c2ccccc2O1 (stereo not given) ?
Mtb FBA inh: 68; CCHFV vOTU inh: inactive; GDH-TPI counter-1: inactive; BH1578 lux ind: inactive; Mtb FBA confirm: inactive; GDH-TPI counter-2: inactive

How did CCN(CC)CCNC(=O)Cn1c(-c2ccccn2)nc2ccccc21 do in these assays?
Mtb FBA inh: 37; CCHFV vOTU inh: inactive; GDH-TPI counter-1: inactive; BH1578 lux ind: inactive; Mtb FBA confirm: 145; GDH-TPI counter-2: 121

Results for CC(=O)Nc1ccc(NC(=O)Nc2cc(C)cc(C)c2)cc1 ?
Mtb FBA inh: inactive; CCHFV vOTU inh: inactive; GDH-TPI counter-1: inactive; BH1578 lux ind: inactive

Results for Cc1ccc[n+](-c2[nH]c(=O)sc2/C=N/N=C(\[O-])CCn2c3ccccc3c3ccccc32)c1 ?
Mtb FBA inh: inactive; CCHFV vOTU inh: inactive; GDH-TPI counter-1: inactive; BH1578 lux ind: inactive

Results for CCN(CC)CCCNC(=O)CCc1c(C)n(CC)c2cc(-c3ccccc3OC)nn2c1=O ?
Mtb FBA inh: 65.0; CCHFV vOTU inh: inactive; GDH-TPI counter-1: inactive; BH1578 lux ind: inactive; Mtb FBA confirm: 195.4; GDH-TPI counter-2: 118.2

What do the screens show for `O=c1c(-c2ccccc2Cl)coc2c(CN3CCCCC3)c(O)ccc12`?
Mtb FBA inh: 80; CCHFV vOTU inh: inactive; GDH-TPI counter-1: inactive; BH1578 lux ind: inactive; Mtb FBA confirm: 64; GDH-TPI counter-2: 60

How did Cc1c(C)c2ccc(OCC(=O)N[C@@H](Cc3ccccc3)C(=O)O)cc2oc1=O do in these assays?
Mtb FBA inh: 77; CCHFV vOTU inh: inactive; GDH-TPI counter-1: inactive; BH1578 lux ind: inactive; Mtb FBA confirm: 95; GDH-TPI counter-2: 81

What do the screens show for `Cc1ccnc(SCc2cn3c(C)cc(C)nc3n2)n1`?
Mtb FBA inh: 100; CCHFV vOTU inh: inactive; GDH-TPI counter-1: inactive; BH1578 lux ind: inactive; Mtb FBA confirm: 46; GDH-TPI counter-2: 48

How did COc1ccc(-n2c(N)c(C(=O)NCc3ccco3)c3nc4ccccc4nc32)cc1OC do in these assays?
Mtb FBA inh: inactive; CCHFV vOTU inh: inactive; GDH-TPI counter-1: inactive; BH1578 lux ind: inactive

How did CCOc1ccc2oc(C(=O)OCC(=O)NC3CC3)c(C)c2c1 do in these assays?
Mtb FBA inh: 40; CCHFV vOTU inh: inactive; GDH-TPI counter-1: inactive; BH1578 lux ind: inactive; Mtb FBA confirm: 62; GDH-TPI counter-2: 47

Results for Cc1c2n(c3ccccc13)CCC2=O ?
Mtb FBA inh: 28; CCHFV vOTU inh: inactive; GDH-TPI counter-1: inactive; BH1578 lux ind: inactive; Mtb FBA confirm: 77; GDH-TPI counter-2: 68

What do the screens show for `O=C1CC(C(=O)Nc2ccc(O)c(C(=O)O)c2)C(c2ccccc2)O1` (stereo not given)?
Mtb FBA inh: 59; CCHFV vOTU inh: inactive; GDH-TPI counter-1: inactive; BH1578 lux ind: inactive; Mtb FBA confirm: 143; GDH-TPI counter-2: 165

How did COc1ccc(C(=O)/C=C/Nc2ccc([N+](=O)[O-])cc2C)c(OC)c1 do in these assays?
Mtb FBA inh: inactive; GDH-TPI counter-1: inactive; BH1578 lux ind: inactive

What do the screens show for `CC1(C(=O)Nc2cccnc2)Cc2c(-c3cccc(C(F)(F)F)c3)ccnc2O1` (stereo not given)?
Mtb FBA inh: inactive; CCHFV vOTU inh: inactive; GDH-TPI counter-1: inactive; BH1578 lux ind: inactive

How did COc1cccc2[nH]c(C(=O)NCc3ccccc3)cc12 do in these assays?
Mtb FBA inh: 68; CCHFV vOTU inh: inactive; GDH-TPI counter-1: inactive; BH1578 lux ind: inactive; Mtb FBA confirm: 74; GDH-TPI counter-2: 73
